Compound activity from PubChem BioAssay.
This is a sample that favours compounds with a hit; in the whole collection about 21% have one here.
RORg inh – qHTS for inhibitors of ROR gamma transcriptional activity | Potency, µM (titrated, usually from 53.6 µM), without a hit: at the top dose activity change, negative = inhibition, hits mostly inhibitors | hit rate 5.4% among 310,000 | Drosophila S2 Gal4-RORgamma UAS-luciferase reporter, 20 h | Nuclear receptor ROR-gamma (Mus musculus), P51450; further: potency means the concentration at half of the fitted maximal effect; nearly all actives have a fitted effect of over 60% in size
Target sequence (P51450 whole entry, looked up, the tested form may be a part): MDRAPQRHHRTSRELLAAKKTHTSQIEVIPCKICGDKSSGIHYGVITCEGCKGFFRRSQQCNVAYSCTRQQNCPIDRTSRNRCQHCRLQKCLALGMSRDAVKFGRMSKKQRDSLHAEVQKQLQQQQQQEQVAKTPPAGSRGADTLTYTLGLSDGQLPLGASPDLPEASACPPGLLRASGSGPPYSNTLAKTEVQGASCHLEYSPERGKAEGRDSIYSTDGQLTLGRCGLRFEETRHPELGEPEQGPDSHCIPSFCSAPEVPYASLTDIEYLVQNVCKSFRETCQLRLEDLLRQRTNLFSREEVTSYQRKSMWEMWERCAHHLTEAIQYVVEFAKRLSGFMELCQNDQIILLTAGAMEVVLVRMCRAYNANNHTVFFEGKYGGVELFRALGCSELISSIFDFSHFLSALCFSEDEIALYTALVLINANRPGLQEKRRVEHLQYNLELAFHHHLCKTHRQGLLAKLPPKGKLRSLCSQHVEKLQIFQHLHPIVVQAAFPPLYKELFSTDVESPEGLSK
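Drosophila S2 cells stably expressing Gal4-DBD/mouse RORγ fusion under metallothionein promoter plus UAS-luciferase; compound 1 h, then 700 uM CuSO4 induction for 20 h at ambient temperature; inhibition read as reduced luminescence.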
VP16 counter – VP16 counterscreen qHTS for inhibitors of ROR gamma transcriptional activity. Potency, µM (highest dose often 53.6 µM), for the others: at the top dose activity, negative = inhibition, usual class: inhibitors. AID 2546, 2010. hit rate 3.5% among 310,000. Drosophila S2 Gal4-VP16 UAS-luciferase, luminescence, 20 h;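 further: Gal4-VP16 expression switched on by copper sulfate through the metallothionein promoter; potency means the concentration at half of the fitted maximal effect; nearly all actives have a fitted effect of over 50% in size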
ELG1 DNA repair – qHTS screen for small molecules that inhibit ELG1-dependent DNA repair in human embryonic kidney (HEK293T) cells expressing luciferase-tagged ELG1. HEK293T ELG1-luciferase reporter, luminescence, 16 h; DNA damage induced by 5-fluorouridine. hit rate 2.3% among 330,000. Potency, µM (series often up to 46.1 µM), for inactives: at the top dose activity change, negative = inhibition, usual class: inhibitors. AID 504467, 2011; further: potency means the concentration at half of the fitted maximal effect; nearly all actives have a fitted effect of over 55% in size
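Luminescence from the luciferase reporter, measured 30 min after ONE-Glo reagent at room temperature, was the read-out. Beforehand, 2,000 cells per well were exposed for 16 hr at 37 °C to 5-fluorouridine together with compound or vehicle.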
TDP1 cell noCPT – qHTS for Inhibitors of human tyrosyl-DNA phosphodiesterase 1 (TDP1): qHTS in cells in absence of CPT; DT40 Tdp1-/- hTDP1 cells, no CPT, ATP luminescence, 48 h; Potency, µM (titrated, usually from 46.2 µM), for the others: at the highest dose activity change, negative = growth inhibition, most hits filed as inhibitors; hit rate 15% among 420,000; AID 686978, 2013; further: potency means the concentration at half of the fitted maximal effect; nearly all actives have a fitted effect of over 55% in size
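Growth kinetics read by CellTiter-Glo luminescence after ≥48 hr at 37 °C. Cells: DT40 Tdp1-/- stably carrying human TDP1, 400 per well, compound exposure in the absence of CPT (DMSO vehicle).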
IL-1B inflam inh – qHTS for Inhibitors of Inflammasome Signaling: IL-1-beta AlphaLISA Primary Screen; THP-1 LPS/ATP IL-1B secretion, AlphaLISA, 16 h; active compounds read low; activity change, % at 57.5 µM; hit rate 4.7% among 360,000; AID 743279, 2014; in the data active means activity change below about -50%; inconclusive means mostly about -30% to -49%
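Secreted IL-1B measured by AlphaLISA bead assay after 16 h compound exposure of THP-1 cells; compounds (final up to 57.5 uM) added 1 h before LPS (250 ng/mL) and ATP (1.25 mM) stimulation; lower signal means less secretion.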
TDP1 cell CPT – qHTS for Inhibitors of human tyrosyl-DNA phosphodiesterase 1 (TDP1): qHTS in cells in presence of CPT | chicken DT40 Tdp1-/-;hTDP1 cells + 20 nM CPT, ATP luminescence, 48 h | Potency, µM (series often up to 46.2 µM), for inactives: at the top dose activity change, negative = growth inhibition, most hits filed as inhibitors | hit rate 12% among 420,000 | AID 686979, 2013; further: potency means the concentration at half of the fitted maximal effect; nearly all actives have a fitted effect of over 55% in size
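Chicken DT40 Tdp1-/- cells complemented with human TDP1, 400 cells/well, exposed to compounds plus 20 nM camptothecin for at least 48 h at 37 C; viability read as ATP content by CellTiter-Glo luminescence.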
Active calls of the source: *; [ ] = dose if it differs, or a comment. Unless noted, the call rests on the fitted dose curve; in most records, active means well fitted curve in the direction sought with a large enough effect; inconclusive means small, poorly fitted or top-dose-only effect, or another doubt; inactive means no such curve, though single readings can be large; an effect the other way counts as inactive or inconclusive. On the % scale 0 is the no-effect control and ±100 the full control effect.

Results for COc1ccccc1OCC(=O)Nc1nc(-c2ccc(Br)cc2)ns1 ?
TDP1 cell noCPT: -29.3%; TDP1 cell CPT: -33.4%

What do the screens show for `CCc1ccc(CNCc2c(C(=O)O)n(Cc3cccc(F)c3)c3cc(OC)ccc23)cc1`?
TDP1 cell noCPT: 20.6µM*; TDP1 cell CPT: 23.1µM*

What do the screens show for `Cc1ccc(NC(=S)NCc2ccccc2)cc1S(=O)(=O)N1CCCCC1`?
RORg inh: 29.3%; VP16 counter: inconclusive; ELG1 DNA repair: inconclusive; TDP1 cell noCPT: inconclusive; IL-1B inflam inh: -21.9; TDP1 cell CPT: inconclusive

How did O=c1c(CCc2ccccc2)nc2cnc(N3CCOCC3)nc2n1C[C@H]1CCCO1 do in these assays?
RORg inh: 26.8%; VP16 counter: -13.6%; TDP1 cell noCPT: 13.3%; TDP1 cell CPT: inconclusive

How did CCc1nnc(NC(=O)CCC(=O)N2CCN(c3cc(Cl)ccc3C)CC2)s1 do in these assays?
RORg inh: 9.2%; VP16 counter: -5.7%; ELG1 DNA repair: -3.1%; TDP1 cell noCPT: -2.4%; IL-1B inflam inh: 22.3; TDP1 cell CPT: inconclusive

How did O=C(Cn1ncc2c3ccccc3n(Cc3ccccc3)c2c1=O)NCc1ccco1 do in these assays?
RORg inh: 6.6%; VP16 counter: -3.5%; ELG1 DNA repair: -6.0%; TDP1 cell noCPT: inconclusive; IL-1B inflam inh: 7.7; TDP1 cell CPT: -19.2%

Results for Cc1ccc(CN2CCN(/N=C/C=C/c3ccccc3[N+](=O)[O-])CC2)cc1 ?
RORg inh: 36.9%; VP16 counter: 1.7%; ELG1 DNA repair: -11.4%; TDP1 cell noCPT: 20.6µM*; IL-1B inflam inh: -89.1*; TDP1 cell CPT: 16.4µM*

What do the screens show for `CCOC(=O)c1sc(NC(=O)CC(C)c2ccccc2)nc1C` (stereo not drawn)?
RORg inh: 17.1%; VP16 counter: -10.7%; ELG1 DNA repair: inconclusive; TDP1 cell noCPT: 3.66µM*; IL-1B inflam inh: 13.7; TDP1 cell CPT: 13µM*

What do the screens show for `CCN(CC)C(=O)c1sc(NC(=O)C2c3ccccc3Oc3ccccc32)c(C(=O)OC(C)C)c1C`?
TDP1 cell noCPT: 0.116µM*; TDP1 cell CPT: inconclusive

What do the screens show for `O=C(OC(C(=O)Nc1ccc(Cl)cc1C(F)(F)F)c1ccccc1)c1c(Cl)cccc1Cl` (stereo not drawn)?
RORg inh: -9.2%[10 µM]; VP16 counter: -12.7%; ELG1 DNA repair: -12.2%; TDP1 cell noCPT: 13µM*; IL-1B inflam inh: 0.0; TDP1 cell CPT: inconclusive

Results for COc1ccc(N2CCN(Cc3nc4c(c(=O)n(C)c(=O)n4C)n3CC(C)=O)CC2)cc1 ?
RORg inh: inconclusive; VP16 counter: -17.1%; ELG1 DNA repair: -13.2%; TDP1 cell noCPT: 23.1µM*; IL-1B inflam inh: 18.6; TDP1 cell CPT: 13µM*

Results for CCOC(=O)c1c(NC(=O)COC(=O)CCCOc2ccc(OC)cc2)sc(C(=O)N(C)C)c1C ?
TDP1 cell noCPT: inconclusive; IL-1B inflam inh: -1.6; TDP1 cell CPT: -0.7%

Results for CC(C)C(=O)Nc1cccc(C(=O)N2CCCCC2C)c1 (stereo not drawn) ?
RORg inh: 2.2%; VP16 counter: -13.4%; ELG1 DNA repair: -11.7%; TDP1 cell noCPT: 14.6µM*; IL-1B inflam inh: 13.5; TDP1 cell CPT: 18.4µM*

How did Cc1nnc(SCC(=O)NC2(C#N)CCCCC2)n1N do in these assays?
TDP1 cell noCPT: -0.3%; IL-1B inflam inh: -17.0; TDP1 cell CPT: -4.1%

Results for Cc1ccc(C)c(NC(=S)N2CCC(c3nc4ccccc4s3)CC2)c1 ?
RORg inh: 2.82µM*; VP16 counter: 6.31µM*; ELG1 DNA repair: -26.2%; TDP1 cell noCPT: -15.4%; IL-1B inflam inh: -27.5; TDP1 cell CPT: inconclusive

How did C=C[C@@H]1[C@@H](C)[C@H](C)C(=O)C([C@H](O)C(C)C)[C@@H]1C (stereo partly drawn) do in these assays?
RORg inh: -31.6%; VP16 counter: 0.1%

How did Cc1ccc(-c2csc(NC(=O)CN3CCOCC3)n2)cc1 do in these assays?
RORg inh: -30.2%; VP16 counter: 23.3%; ELG1 DNA repair: inconclusive; TDP1 cell noCPT: 16.4µM*; IL-1B inflam inh: 15.8; TDP1 cell CPT: 16.4µM*

Results for CC(C)c1ccc(NC2CCCN(C(=O)c3ccc(N4CCOCC4)cc3)C2)cc1 (stereo not drawn) ?
RORg inh: 35.7%; VP16 counter: -9.7%; ELG1 DNA repair: -13.9%; TDP1 cell noCPT: 16.4µM*; IL-1B inflam inh: -5.9; TDP1 cell CPT: inconclusive

Results for COc1ccc(NC(=O)c2ccc([N+](=O)[O-])o2)cc1 ?
ELG1 DNA repair: inconclusive; TDP1 cell noCPT: 23.1µM*; IL-1B inflam inh: -96.4*; TDP1 cell CPT: 16.4µM*

How did CCC(C)CCCCC(=O)N[C@@H](CCN)C(=O)N[C@H](C(=O)N[C@@H](CCN)C(=O)N[C@H]1CCNC(=O)C([C@@H](C)O)NC(=O)[C@@H](CCN)NC(=O)[C@H](CCN)NC(=O)[C@H](CC(C)C)NC(=O)[C@@H](CC(C)C)NC(=O)[C@H](CCN)NC1=O)[C@@H](C)O (stereo partly drawn) do in these assays?
RORg inh: -2.7%; VP16 counter: 4.7%

Results for S=C1N(c2ccccc2)CN(C2CCCCC2)CN1c1ccccc1 ?
RORg inh: 11.2µM*; VP16 counter: 20µM*; ELG1 DNA repair: inconclusive; TDP1 cell noCPT: inconclusive; IL-1B inflam inh: -11.7; TDP1 cell CPT: inconclusive

Results for COc1ccc(C(C(=O)c2ccccc2)c2ccccc2)cc1 (stereo not drawn) ?
TDP1 cell noCPT: inconclusive; IL-1B inflam inh: -6.0; TDP1 cell CPT: -19.4%

How did c1ccc2c(c1)OCC(c1csc3ncnc(N4CCCC4)c13)O2 (stereo not drawn) do in these assays?
RORg inh: 12.9%; VP16 counter: 0.6%; ELG1 DNA repair: inconclusive; TDP1 cell noCPT: 10.3µM*; IL-1B inflam inh: -7.1; TDP1 cell CPT: 14.6µM*

How did O=C(Cn1ncc(Cl)c(Cl)c1=O)NC1CCCCC1 do in these assays?
ELG1 DNA repair: inconclusive; TDP1 cell noCPT: 14.6µM*; IL-1B inflam inh: -99.8*; TDP1 cell CPT: 10.3µM*

How did CC(C)c1nc(=S)c2ccccc2[nH]1 do in these assays?
RORg inh: 5.62µM*; VP16 counter: 10µM*; ELG1 DNA repair: 7.7%; TDP1 cell noCPT: 18.4µM*; IL-1B inflam inh: 13.1; TDP1 cell CPT: inconclusive

How did Cc1ccc(C)c(OCCn2cc(/C=C(\C#N)C(=O)NCc3cccs3)c3ccccc32)c1 do in these assays?
RORg inh: -8.9%; VP16 counter: -3.0%; ELG1 DNA repair: 5.8µM*; TDP1 cell noCPT: -2.4%; IL-1B inflam inh: 0.1; TDP1 cell CPT: 0.4%
